AHR activator: activates the human aryl hydrocarbon receptor | activation, % at 5 µM | 2.5% of 320,000 active | AHR-responsive luciferase reporter cells, luminescence | P35869; in the data active = activation above about 47%;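 note: 0% = vehicle wells and 100% = reference agonist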
hgDAF-12 ag: agonists of H. glycines DAF-12 nuclear receptor; HEK293 GAL4-hgDAF12 UAS-luciferase reporter, agonist luminescence; normalized to butyrate control; 1.8% of 370,000 active; activation, % at 6.8 µM;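 active = activation above a cutoff set at the mean of all screened compounds plus 3 SD, cut at about 10% in these data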;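 note: 0% = DMSO wells and 100% = sodium butyrate wells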
ssDAF12 agonist: activators of S. stercoralis DAF-12 nuclear receptor | HEK293 ssDAF-12/GRIP1 lit1-tk-luc reporter, luminescence; % of 3 µM dafachronic acid response | activation, % at 6.8 µM | 1% of 370,000 active | AID 652126;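 active = activation above the mean over all tested compounds plus 3 SD, cut at about 0.9% in these data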;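 note: 0% = DMSO-only wells and 100% = 3 µM delta7-dafachronic acid wells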
DAX1 inh-1: inhibitors of human orphan nuclear receptor DAX1 (NR0B1); P51843; HEK293 Gal4-DAX1 luciferase reporter, luminescence; inhibition, % at 6.75 µM; 0.99% of 340,000 active;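 active = inhibition above the mean over all tested compounds plus 3 SD, cut at about 4.2% in these data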;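 note: 0% = DAX1-transfected cells with DMSO and 100% = empty-vector control cells with DMSO; inhibition shows as a rise in luminescence from relieved DAX1 repression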
Target sequence (P51843 207-470 limits assumed): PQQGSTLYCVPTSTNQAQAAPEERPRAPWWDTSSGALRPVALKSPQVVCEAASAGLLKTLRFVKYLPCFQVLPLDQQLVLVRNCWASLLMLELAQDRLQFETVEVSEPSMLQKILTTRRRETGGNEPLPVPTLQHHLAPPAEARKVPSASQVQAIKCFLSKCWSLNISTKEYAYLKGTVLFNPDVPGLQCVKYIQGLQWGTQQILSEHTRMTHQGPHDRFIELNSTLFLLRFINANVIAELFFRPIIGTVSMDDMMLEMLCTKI
DAX1 inh-2: blocks DAX1 repression of SF-1 activated StAR promoter. HEK293T StAR-luciferase reporter, SF-1/DAX-1 repression relief. inhibition, % at 6.8 µM. 1.1% of 370,000 active. AID 652010;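 active = inhibition above the mean over all tested compounds plus 3 SD, cut at about 3.6% in these data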;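 note: 0% = DAX-1 cells with DMSO and 100% = cells lacking DAX-1 with DMSO; higher inhibition means more luminescence from relief of DAX-1 repression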
hcDAF12 agonist: activators of H. contortus DAF-12 nuclear receptor. 1.4% of 370,000 active. activation, % at 6.8 µM. HEK293 hcDAF-12 lit1-tk-luc reporter, luminescence; 0% DMSO, 100% Δ7-dafachronic acid;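 active = activation above the mean of all tested compounds plus 3 SD, cut at about 5.5% in these data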;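 note: 100% = response to 3 µM Δ7-dafachronic acid high control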
hgDAF12 ag: hgDAF-12 agonism, confirmation assay; shares compounds with hgDAF-12 ag; HEK293 GAL4-hgDAF12 luciferase reporter, agonist mode; percent of butyrate response; activation, % at 6.8 µM; 80% of 3,300 active; AID 743050;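 active = mean activation over triplicate wells above the hit cutoff derived from the earlier primary screen, cut at about 11% in these data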;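 note: 0% = DMSO low control and 100% = 2 mM sodium butyrate high control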
LXRb DAF12 ctr: LXR-beta agonism as DAF-12 counter-screen. shares compounds with hgDAF-12 ag. HEK293 Gal4-LXR luciferase reporter, 24 h. activation, % at 6.8 µM. 3,300 tested, under 10 active. AID 743051;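 active = mean activation of the triplicate above a set limit carried over from the primary screen, none filed active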
Target sequence (P55055 whole entry, looked up, the tested form may be a part): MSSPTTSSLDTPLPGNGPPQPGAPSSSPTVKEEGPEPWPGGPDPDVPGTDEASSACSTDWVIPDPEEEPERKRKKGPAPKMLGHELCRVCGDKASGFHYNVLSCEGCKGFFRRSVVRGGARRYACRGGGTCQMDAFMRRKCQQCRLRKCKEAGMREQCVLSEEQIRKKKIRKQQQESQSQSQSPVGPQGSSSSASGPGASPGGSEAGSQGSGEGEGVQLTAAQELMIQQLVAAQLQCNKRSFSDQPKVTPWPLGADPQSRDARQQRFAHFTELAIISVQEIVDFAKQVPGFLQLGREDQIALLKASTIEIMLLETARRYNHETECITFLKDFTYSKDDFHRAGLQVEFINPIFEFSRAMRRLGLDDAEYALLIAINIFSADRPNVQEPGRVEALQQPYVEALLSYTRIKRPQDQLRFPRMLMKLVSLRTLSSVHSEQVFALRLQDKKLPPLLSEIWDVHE
The depositor's hits bear a star; . = no result given. The list is not random: actives were taken first. Their share in the collection is about 5.7%.

SMILES	AHR activator	hgDAF-12 ag	ssDAF12 agonist	DAX1 inh-1	DAX1 inh-2	hcDAF12 agonist	hgDAF12 ag	LXRb DAF12 ctr
CCOc1ccccc1NC(=O)c1ccccc1-c1ccccc1	4.0	0.4	-1.1	-0.8	-0.6	-3.0	.	.
COc1ccc(-n2ncc3c(NC(C)C)ncnc32)cc1	-6.1	18.9*	0.7	0.0	3.3	5.4	16.7*	0.9
Cc1ccc(C(=O)NCCCc2ccccc2)c(C)c1	4.1	14.8*	0.2	6.8*	3.1	4.7	15.9*	0.7
COCC(C)Nc1ncnc2c1cnn2-c1ccc(Cl)cc1 (stereo not drawn)	-7.8	17.8*	0.5	1.0	4.0*	5.8*	10.7*	1.0
Nc1c(C(=O)Nc2ccccc2)sc2nc(N3CCOCC3)c3c(c12)CCCC3	.	14.6*	0.5	0.2	3.8*	2.3	4.9	0.1
Cc1cccc(NC(=O)c2ccc(N3CCOCC3)c([N+](=O)[O-])c2)n1	2.6	13.9*	-0.9	2.4	1.5	0.2	5.2	0.2
O=C(c1ccc2c(c1)CCC2)N1CCN(Cc2c(F)cccc2Cl)CC1	.	0.5	-0.8	-1.5	-1.1	-1.5	.	.
CN1CCN(C(=O)/C=C/c2ccc3c(c2)OCO3)CC1	22.6	0.5	-1.4	-0.9	0.2	2.6	.	.
c1ccn2cc(CSc3nnc4ccccn34)nc2c1	8.2	14.3*	1.1*	2.8	3.8*	4.1	14.5*	0.7
COCCCN=C1NN=C(c2cc(C)n(Cc3ccco3)c2C)CS1	6.1	14.6*	1.6*	2.1	1.7	2.3	10.1	0.6
O=C(Nc1ccc(O)cc1)c1cc2ccccc2c(=O)s1	-2.2	13.7*	-0.7	2.1	1.1	1.9	7.5	0.5
Cc1cc(NC(=O)OC2CCCCC2)ccc1[N+](=O)[O-]	2.3	16.7*	0.1	0.9	1.2	1.7	13.8*	0.7
Nc1ccc2cc3ccc(N)cc3nc2c1	.	27.5*	1.7*	.	-1.8	32.3*	5.7	0.2
CC(=O)c1ccc(NC(=O)/C(Cl)=C/c2ccccc2)cc1	-4.6	16.7*	0.3	1.9	3.4	3.7	12.0*	0.9
COc1ccc(-c2ccc3c(c2)S(=O)(=O)c2cccc(C(=O)NCc4cc(C)oc4C(F)(F)F)c2C3=O)cc1OC	2.8	.	.	1.2	.	.	.	.
CC1(C)C2C(Cl)(Cl)C2(C)c2ccccc2N1C=O (stereo not drawn)	-4.6	-0.2	-2.0	.	0.6	-2.1	.	.
CCOc1ccc(-c2cc(C(=O)NN=C3CCN(C)CC3)[nH]n2)cc1	20.1	13.3*	1.1*	0.1	3.2	6.0*	3.1	0.0
O=S1(=O)c2cc(Cl)ccc2N2CCC[C@@H]2CN1Cc1ccc(Cl)c(Cl)c1	.	2.8	-0.4	.	-1.0	-0.4	.	.
O=C(Nc1ccc(Cl)cn1)c1cccc(F)c1	3.2	17.2*	-0.3	-1.4	-0.3	3.5	16.8*	0.7
Cc1c(/C=C/C(=O)c2ccc(O)cc2)cnn1C	3.4	16.9*	0.5	4.2	1.7	3.8	9.1	0.4
NS(=O)(=O)c1ccc2nc(-c3ccccc3)c(-c3ccccc3)nc2c1	-3.0	-0.5	-0.7	-0.5	-0.3	-2.4	.	.
Cc1cc(=O)oc2cc(NC(=O)c3cc(F)ccc3F)ccc12	0.9	2.8	-1.2	0.8	2.0	0.4	.	.
CCOc1ccc(CCNC(=O)CSc2nc3ncc(Cl)cc3[nH]2)cc1OCC	6.5	-0.5	-1.1	0.6	-0.5	-0.8	.	.
CC1CC(c2ccccc2)n2nc(NC(=O)c3ccco3)nc2N1 (stereo not drawn)	1.5	0.2	-1.1	-0.3	-0.1	-1.6	.	.
Cc1nn(-c2ccccc2)c(/N=C/c2ccccc2O)c1-c1ccccc1	3.7	15.2*	0.0	1.8	2.6	1.6	11.4*	0.3
SMILES	AHR activator	hgDAF-12 ag	ssDAF12 agonist	DAX1 inh-1	DAX1 inh-2	hcDAF12 agonist	hgDAF12 ag	LXRb DAF12 ctr
Cc1cc(C(=O)NC2=NCCS2)cs1	20.4	16.8*	-0.1	0.4	2.6	5.1	15.3*	0.6
CCN(CC)c1ccc2cc(C(=O)Nc3ccccn3)c(=O)oc2c1	-3.5	14.3*	0.5	2.2	2.6	4.9	17.5*	1.1
O=C(c1ccncc1)N1CCN(S(=O)(=O)c2ccc(OC(F)(F)F)cc2)CC1	-1.1	-1.0	-0.8	0.6	0.0	-2.0	.	.
CC1=NN(c2ccc(Br)cc2)C(=O)/C1=C/c1cccs1	43.7	0.1	0.2	0.9	0.3	5.2	.	.
CN(C1CCCCC1)S(=O)(=O)c1ccc2[nH]c(=O)oc2c1	-0.6	4.3	-1.0	2.4	0.0	2.7	.	.
CCOC1=C2CN(S(=O)(=O)c3ccc(C)cc3)C(c3ccc(CC)cc3)CC2n2c(=O)n(-c3ccccc3)c(=O)n2C1 (stereo not drawn)	.	2.4	-0.2	.	-0.1	-0.3	.	.
O=C(Nc1ccccc1)c1cc2ccccc2c(=O)s1	18.3	18.0*	-0.6	1.7	2.1	4.3	14.5*	0.6
COc1ccc(-c2nnc(SCC(=O)c3ccc(C)o3)o2)cc1	.	-0.3	-1.0	0.8	-0.1	0.1	.	.
Cn1c(O)c(N=NC(=O)Cc2c[nH]c3ccccc23)c2ccccc21	.	-3.7	-0.7	2.3	-1.5	0.2	.	.
C=C1[C@H](C)CN[C@H]1CCO	.	0.0	-0.4	1.0	0.6	2.5	.	.
CN=c1scc(-c2ccccc2F)n1/N=C(\C)c1cccnc1	77.8*	15.4*	0.4	1.9	2.7	4.2	12.1*	0.8
O=C(O)CCNc1ccc(NCCC(=O)O)c2c1C(=O)c1ccccc1C2=O	15.0	-0.1	-0.9	-1.6	-0.1	0.5	.	.
COc1cccc(CN2CCNC(=O)C2CC(=O)NCCn2ccc3ccccc32)c1OC (stereo not drawn)	6.2	-1.0	-1.4	-1.2	0.0	1.6	.	.
CC(=O)c1ccc(N=Nc2ccc(N(C)C)cc2)cc1	0.0	13.4*	1.0*	3.1	2.8	4.6	11.8*	0.8
O=C(O)c1ccc2cccc(O)c2n1	0.1	-0.2	-1.3	.	0.1	-0.1	.	.
CCCCCCN1C[C@@H](n2cc(COC(=O)c3ccccc3)nn2)[C@H](O)C[C@@H]1c1ccc(OC)cc1	.	2.5	-1.2	-0.1	0.0	-0.9	.	.
Cc1ccc(C(=O)c2coc3ccc(O)cc23)cc1	.	17.6*	1.1*	2.3	3.6	4.8	22.4*	1.0
COc1ccc(/C=N/Nc2c(Cl)cc(Cl)cc2Cl)cc1CN1CCOCC1	32.7	3.1	-1.6	-0.6	-0.1	-3.5	.	.
O=C(COc1ccc(Cl)cc1)NCc1nnc(SCC(=O)Nc2ccc(F)cc2F)o1	2.5	-0.1	-1.8	0.6	-0.5	-1.4	.	.

Screens (PubChem BioAssay)
